According to PubChem BioAssay:
Activity calls are given as the source filed them. The rule behind the calls is not given here.

Each compound was assayed against Pantothenate synthetase (Mycobacterium tuberculosis (strain ATCC 25618 / H37Rv)) (UniProt P9WIL5) (assay: Coupled enzyme confirmation of inhibitors against recombinant Mtb PanC (AID 375;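 note: 0% = full reaction with vehicle and 100% = no enzyme background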)). Conditions: coupled enzyme assay; at 10 µM, hits give high values.
Sequence of Pantothenate synthetase (Mycobacterium tuberculosis (strain ATCC 25618 / H37Rv)) (P9WIL5 whole entry, looked up): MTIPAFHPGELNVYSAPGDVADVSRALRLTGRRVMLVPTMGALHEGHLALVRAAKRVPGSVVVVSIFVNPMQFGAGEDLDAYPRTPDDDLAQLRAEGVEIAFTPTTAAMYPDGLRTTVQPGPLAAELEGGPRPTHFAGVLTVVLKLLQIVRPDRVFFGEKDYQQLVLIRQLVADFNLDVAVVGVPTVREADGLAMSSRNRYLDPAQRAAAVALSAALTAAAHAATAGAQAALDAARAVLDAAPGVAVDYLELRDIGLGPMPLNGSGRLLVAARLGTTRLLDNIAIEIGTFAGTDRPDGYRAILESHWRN

SMILES	inhibition
COc1ccc(CN(C(=O)c2cccs2)c2nccs2)cc1OC	3% (inactive)
CN(C)c1cccc(N=C2C=C(N3CCOCC3)CC(C)(C)C2)c1	0% (inactive)
CCC1CCCCN1C(=O)CSc1nnc(-c2ccco2)o1 (configuration not stated)	1% (inactive)
COc1ccccc1C(=O)Nc1c2c(nn1-c1cccc(C)c1C)CS(=O)(=O)C2	7% (inactive)
O=C(OCc1cccs1)c1ccccc1NS(=O)(=O)c1ccc2c(c1)OCCO2	0% (inactive)
CCC(C)NCC(O)COCc1ccc(Cl)cc1 (configuration not stated)	4% (inactive)
Cc1cc(-c2ccccc2)c2c3c(cn2n1)c(=O)n(C)c(=O)n3C	0% (inactive)
CCN(C1CCCCC1)S(=O)(=O)c1ccc(OC)c(C)c1	0% (inactive)
COc1cccc(NC(=O)N2CCCC2C(=O)NC(C)C)c1 (configuration not stated)	0% (inactive)
CCOC(=O)c1cc(-c2ccccc2)sc1N	3% (inactive)
CC(C)CCn1c(=O)c2ccccc2n2c(CN(C)Cc3ccccc3)nnc12	0% (inactive)
O=C(NCC1CCCO1)c1cc(-c2ccncc2)nc2ccc(S(=O)(=O)N3CCOCC3)cc12 (configuration not stated)	0% (inactive)
O=C(Nc1cccc2c1CCCC2)C1CCN(c2nnnn2-c2ccccc2)CC1	5% (inactive)
Cc1sc2ncnc(OCC(=O)N3CCN(S(=O)(=O)c4ccc(Cl)cc4)CC3)c2c1C	0% (inactive)
Cc1nc(NC2=NCN(CCc3ccccc3)CN2)nc2c(C)cccc12	0% (inactive)
Clc1ccc(-n2nnnc2Sc2ncnc3sccc23)cc1	0% (inactive)
COc1ccccc1C(=O)NCC(c1cccnc1)N(C)C (configuration not stated)	0% (inactive)
